# Assay results from PubChem BioAssay AID540336 (Broad Institute, 2011).
# About 520 (0.16%) of roughly 330,000 compounds were called active. The full list was thinned out, with actives kept by preference. Values without a mark were called inactive.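 How the source made its calls: active means inhibition of at least 50% in every replicate; inconclusive means best replicate reaches 50% inhibition but some replicates fall short; inactive means the rest.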
# Biological target: Histone acetyltransferase RTT109 (Candida albicans (strain SC5314 / ATCC MYA-2876)) (UniProt Q5AAJ8)
# Experiment: Rtt109-Vps75 histone acetyltransferase blockade – biochemical, ThioGlo CoA-SH fluorescence, plate reader, primary screen (AID 540336)
# Details: purified Rtt109/Vps75, ThioGlo CoA-SH fluorescence, 4 h; at 34.9 µM; stronger effect = higher value
# Histone acetyltransferase RTT109 (Candida albicans (strain SC5314 / ATCC MYA-2876)), sequence (Q5AAJ8 whole entry, looked up): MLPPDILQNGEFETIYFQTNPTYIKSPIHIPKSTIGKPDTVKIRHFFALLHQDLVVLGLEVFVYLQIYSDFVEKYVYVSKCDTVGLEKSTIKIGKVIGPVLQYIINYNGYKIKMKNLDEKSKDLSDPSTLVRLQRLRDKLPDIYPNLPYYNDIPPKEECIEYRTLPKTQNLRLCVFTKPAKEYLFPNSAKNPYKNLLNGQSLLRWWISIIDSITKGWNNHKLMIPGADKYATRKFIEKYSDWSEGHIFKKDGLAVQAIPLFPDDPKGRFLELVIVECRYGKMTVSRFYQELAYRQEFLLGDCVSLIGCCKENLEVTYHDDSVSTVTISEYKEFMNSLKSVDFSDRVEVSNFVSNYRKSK
row,Structure (SMILES),inhibition
1,CC(=O)OC1C2(CC3N4C(=O)C5(CO)SSC4(CC31O)C(=O)N5C)OC(C)C(C)(C)C2=O (stereo not given),-1.66%
2,O=C(c1ccccc1)C(O)(CN1CCCCC1)c1ccccc1 (stereo not given),-0.455%
3,CCC(C)(O)C(=O)OC1C(=O)OC2CC3C(C)=CC(=O)C(O)C3(C)C3C4(O)OCC23C1C(C)C4O (stereo not given),11.1%
4,CCCCCCCCCCCCn1ccc(=N)cc1,64.2% (active)
5,COC1C(O)C(C)OC(OC2CCC3(C=O)C(CCC4C3CCC3(C)C(C5=CC(=O)OC5)CCC43O)C2)C1O (stereo not given),9.01%
